Source: PubChem BioAssay
Only some compounds are listed: those with a hit (about 11% of all), similar ones and a draw of the others.
Sm TGR inh = inhibitors of Schistosoma mansoni thioredoxin glutathione reductase | Q962Y6 | Potency, µM (doses to about 114 µM), for the others: at the top dose activity change, negative = inhibition, usual class: inhibitors | hit rate 3% among 360,000 | purified TGR, DTNB reduction, TNB absorbance 405 nm; also: % is scaled to controls: 0 for no effect and ±100 for the full control effect; nearly all actives have a fitted effect of over 60% in size
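TGR 20 nM + NADPH 100 uM (dispensed conc.), cpd preinc 15 min RT; start with NADPH (500 uM addition) then DTNB (15 mM addition). Kinetic TNB absorbance, 405 nm filter. Four-parameter Hill fit across titration.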
AMA1-RON2 inh = inhibitors of Plasmodium falciparum AMA1-RON2 interaction | AlphaScreen AMA1-biotinylated RON2 peptide binding | Potency, µM (titrated, usually from 58.2 µM), for the others: top-dose activity change, negative = inhibition, actives largely listed as inhibitors | hit rate 0.2% among 360,000 | AID 720542;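 also: 0% = vehicle wells and -100% = peptide control; nearly all actives have a fitted effect of over 45% in size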
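AMA1 (3D7) with his tag at 25 nM final met compounds first, then biotinylated RON2 peptide at 25 nM; detection used donor plus acceptor beads, 10 µg/mL apiece, read by AlphaScreen after 30 min at room temperature.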
Pf growth 48h = inhibits P. falciparum growth in the first generation, 48 h | P. falciparum luciferase growth in erythrocytes, 48 h | Potency, µM (top dose mostly 28.7 µM), for the others: at the highest dose activity change, negative = inhibition, actives largely listed as inhibitors | hit rate 5.9% among 310,000 | AID 504832; also: % is scaled to controls: 0 for no effect and ±100 for the full control effect
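Luminescence readout; reporter = integrated firefly luciferase in P. falciparum. RBC culture at 2% hematocrit, 0.1% parasitemia final, 37 C/5% CO2; decreased signal taken as growth inhibition.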
Pf growth 96h = P. falciparum growth inhibition at 96 hours; hit rate 6.9% among 320,000; P. falciparum luciferase reporter growth, 96 h; Potency, µM (doses to about 28.7 µM), without a hit: top-dose activity change, negative = inhibition, hits mostly inhibitors; AID 504834; also: % is scaled to controls: 0 for no effect and ±100 for the full control effect
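Plates of compound plus infected erythrocytes (2% hematocrit, 0.05% parasitemia final) incubate 96 hours, 37 C, 5% CO2. Detection reagent added; reduced luminescence from the parasites' luciferase reporter flags inhibition.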
NS1 inh = influenza NS1 inhibition | Potency, µM (series often up to 46.1 µM), for the others: at the top dose activity, positive = more growth | hit rate 0.4% among 270,000 | AID 2326; calls by dose curve; also: actives are rising curves; nearly all actives have a fitted effect of over 50% in size
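Recovery from NS1-induced slow growth read by OD600 in budding yeast switched to galactose assay medium (pH 6.0, -URA) at 1:100 dilution. Compound 23 nl per well; the matching strain lacking NS1 serves as control.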
Numbers without * were called inactive; ? = inconclusive; . = not tested or not shown; [ ] = dose if it differs, or a comment. Unless noted, calls follow the shape of the dose curve; as a rule, active = well fitted curve in the direction sought with a large enough effect; inconclusive = small, poorly fitted or top-dose-only effect, or another doubt; inactive = no such curve, though single readings can be large; an effect the other way counts as inactive or inconclusive. Potency is read from the fitted curve at half-maximal effect.

SMILES | Sm TGR inh | AMA1-RON2 inh | Pf growth 48h | Pf growth 96h | NS1 inh
O=C(NC1=NCCS1)C1CCCCC1 | 0.0% | -3.4% | 180.8% | ? | .
Cc1ccc2nc(N/N=C\c3ccc([N+](=O)[O-])o3)nc(-c3ccccc3)c2c1 | 0.0% | -4.8% | . | ? | 3.3%
C=CCOC(=O)/C(=C/c1ccco1)NC(=O)/C=C/c1ccccc1 | 39.8µM* | -12.9% | . | ? | 5.5%
CCOc1ccc(C(=O)NCC(=O)NCCCSc2ccccc2)cc1OCC | 3.5% | 4.6% | -14.7% | 14.7µM* | 16.9%
Cn1nnnc1SCC(=O)N1c2ccccc2Sc2ccc(Cl)cc21 | 6.3% | -11.7% | ? | 79.7% | 2.8%
CC(C)Cn1c(N)c(C(=O)COC(=O)c2cc(-c3ccco3)nc3ccccc23)c(=O)n(C)c1=O | 6.31µM* | -3.8% | 9.28µM* | -5.7%[5.75 µM] | ?
CCc1cc2c(NCCN3CCCCC3)ncnc2s1 | 0.4% | -15.0% | . | ? | 0.4%
COC(=O)c1ccccc1NC(=O)N1CSC[C@H]1C(=O)OC | 28.2µM* | -2.0% | 18.5% | -7.3% | -34.5%
CN(C)CCSc1nc(O)c(-c2ccccc2)c(=O)n1-c1ccccc1 | 7.2% | 0.4% | 9.5% | 33.5% | -0.6%
O=C(CN1C(=O)COc2ccccc21)c1ccc(Cl)cc1 | -4.0% | -11.5% | -3.3% | 10.4µM* | -4.1%
CN(C)S(=O)(=O)c1ccc(C(=O)NNC(=O)C23CC4CC(CC(C4)C2)C3)cc1 | . | -1.7%[11.6 µM] | . | . | .
O=C(N[C@H]1CCC(=O)N([C@H](CSc2ccccc2)Cc2ccccc2)CC1)OCc1ccccc1 | -10.5% | -5.3% | ? | 8.28µM* | -12.9%
COc1cccc(C(c2c(O)nc(SC)n(C)c2=O)c2c(O)nc(SC)n(C)c2=O)c1 | 7.08µM* | 1.9% | ? | 69.9% | 3.3%
CCOC(=O)c1sc(=S)n(-c2ccccc2)c1C | -5.1% | -8.5% | -10.1% | -0.6% | -3.9%
COc1ccc2c(C)c(Cc3ccccc3)c(=O)oc2c1OC | -15.0% | 7.5% | 11.7µM* | 9.1% | -41.0%
COc1ccccc1COc1ccc2c(C)c(CC(=O)O)c(=O)oc2c1C | -0.6% | -10.1% | 1.4% | 6.57µM* | 13.0%
CCN(c1ccccc1)S(=O)(=O)c1cccc(C(=O)NCC(c2cccs2)N2CCOCC2)c1 (stereo not given) | -13.9% | 4.7% | 14.7µM* | ? | .
CCCCCOC(=O)Cc1c(O)c2ccccc2n(C)c1=O | 3.98µM* | -7.6% | 21.7% | -5.6% | -178.7%
NC(=O)c1ccccc1OCC(=O)N1CCCC1c1ccc2c(c1)OCCCO2 (stereo not given) | 0.5% | -15.8% | ? | -6.0% | .
O=C(NC1CC1)C1=C[C@@H](c2csc3ccccc23)C[C@@H](OCc2ccc(CO)cc2)O1 | -4.1% | 4.5% | ? | 13.1µM* | 4.0%
CC(C)N1CCN(Cc2ccccc2-c2ccco2)CC1CCO (stereo not given) | 0.0% | -7.3% | -6.5% | ? | 5.3%
C=CCn1c(SCC(=O)Nc2ccccc2)nnc1-c1cccc(S(=O)(=O)N2CCOCC2)c1 | 4.2%[11.4 µM] | -5.8% | . | 27.0% | -4.9%
O=C(CCSc1nc(-c2ccco2)cc(C(F)(F)F)n1)NCc1ccccn1 | 28.2µM* | 23.2% | ? | ? | -15.1%
COc1ccc(S(=O)(=O)N2CCCCC2)cc1NC(=O)CCc1cc(OC)c(OC)c(OC)c1 | . | 2.5% | . | . | .
CCN(C)C1CN(Cc2cn(Cc3ccccc3)nn2)S(=O)(=O)C1 (stereo not given) | . | 1.9% | . | . | .
Cc1nnc(SCC(=O)c2ccc(S(=O)(=O)N3CCOCC3)cc2)n1-c1ccccc1 | ? | -4.1% | ? | 7.1% | 8.5%
CC(=O)Nc1cc2c3c(cccc3c1)-c1ccccc1-2 | . | 19.9% | . | . | .
CCN(CC(=O)NCc1ccc(F)cc1)C(=O)/C=C/c1ccco1 | 20µM* | -6.6% | 20.9% | -10.8% | .
CC(=O)OCC(OC(C)=O)C(OC(C)=O)C(OC(C)=O)C(=O)Nc1cccc(C)c1 (stereo not given) | -2.5% | 8.6% | 13.4% | 123.8% | 1.8%
